# Data: the supplement of paper PMC6555819
# What was measured:
# Test in all cases: PBM binding z-score (relative to random genomic background probes); higher = stronger binding; sequences stand for … in GC…GCGATTGACAGCGTAGAATGAAGG
# [1] = system: FXR:RXRa (NR concentration 270 nM, RXRa partner concentration 90 nM)
# Outline: (§1)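 Ligand-free nuclear receptor dimers were applied to custom Agilent 4×180K protein-binding microarrays whose double-stranded probes carried direct-repeat seeds, single-nucleotide variants, half-site ablations and random human genomic background sequences in 34-nt variable regions. Incubation lasted 1 h. Binding z-scores were computed against the random background probes from regression-normalized fluorescence.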
# [2] = system: LXRa:RXRa (NR concentration 270 nM, RXRa partner concentration 90 nM)
# Outline: as §1
# [3] = system: LXRa homodimer (NR concentration 270 nM)
# Outline: as §1
# [4] = system: LXRb:RXRa (NR concentration 270 nM, RXRa partner concentration 90 nM)
# Outline: as §1
# [5] = system: LXRb homodimer (NR concentration 270 nM)
# Outline: as §1
# [6] = system: PPARa:RXRa (NR concentration 270 nM, RXRa partner concentration 90 nM)
# Outline: as §1
# [7] = system: PPARg:RXRa (NR concentration 180 nM, RXRa partner concentration 90 nM)
# Outline: as §1
# [8] = system: PPARg:RXRa 270nM:90nM, anti-RXR (NR concentration 270 nM, RXRa partner concentration 90 nM)
# Outline: as §1
# [9] = system: PPARg:RXRa 30nM:10nM, anti-RXR (NR concentration 30 nM, RXRa partner concentration 10 nM)
# Outline: as §1
# [10] = system: PPARg:RXRa 90nM:30nM, anti-RXR (NR concentration 90 nM, RXRa partner concentration 30 nM)
# Outline: as §1
# [11] = system: PPARg:RXRa DBDmut IVT, anti-RXR (DBD mutation: RXRa K156A/R161A, NR concentration 270 nM, RXRa partner concentration 90 nM)
# Outline: as §1
# [12] = system: PPARg:RXRa IVT, anti-PPARg (NR concentration 270 nM, RXRa partner concentration 90 nM)
# Outline: as §1
# [13] = system: PPARg DBDmut:RXRa IVT, anti-PPARg (DBD mutation: PPARg1 K132A/R137A, NR concentration 270 nM, RXRa partner concentration 90 nM)
# Outline: as §1
# [14] = system: PPARg DBDmut IVT, anti-PPARg (DBD mutation: PPARg1 K132A/R137A, NR concentration 270 nM)
# Outline: as §1
# [15] = system: PPARg homodimer (NR concentration 180 nM)
# Outline: as §1
# [16] = system: PXR:RXRa (NR concentration 270 nM, RXRa partner concentration 90 nM)
# Outline: as §1
# [17] = system: PXR homodimer (NR concentration 270 nM)
# Outline: as §1
# [18] = system: RARa:RXR (NR concentration 270 nM, RXRa partner concentration 90 nM)
# Outline: as §1
# [19] = system: RARa homodimer (NR concentration 270 nM)
# Outline: as §1
# [20] = system: RARb:RXRa (NR concentration 270 nM, RXRa partner concentration 90 nM)
# Outline: as §1
Sequence,PBM binding z-score [1],PBM binding z-score [2],PBM binding z-score [3],PBM binding z-score [4],PBM binding z-score [5],PBM binding z-score [6],PBM binding z-score [7],PBM binding z-score [8],PBM binding z-score [9],PBM binding z-score [10],PBM binding z-score [11],PBM binding z-score [12],PBM binding z-score [13],PBM binding z-score [14],PBM binding z-score [15],PBM binding z-score [16],PBM binding z-score [17],PBM binding z-score [18],PBM binding z-score [19],PBM binding z-score [20]
TCGAGTAGGTTAGGGGCATTCGGAATGGCGTCGA,0.123,0.347,-0.32,0.736,-0.712,1.06,0.477,2.22,1.15,1.51,1.94,1.69,-0.634,-0.223,0.203,0.507,-0.0899,0.497,-0.724,1.09
ATCTCTAGGTAAAGTTCAGGGAAAGATCGATAGA,1.49,2.4,1.88,1.58,1.03,2.86,3.53,4.62,2.77,4.35,2.67,2.44,1.23,1.09,2.21,2.17,1.99,1.93,1.68,2.99
CAAACTAGGACAAGGTCAAAGTCGGTTTGTGCCA,4.54,4.18,2.08,3.48,0.526,5.05,5.5,5.41,3.12,4.9,5.64,5.61,1.68,1.21,2.27,4.44,1.41,4.44,0.511,3.83
GCGACTGGGGCATCAGCGGGTTACCATAACTTAA,-0.361,-0.573,-0.505,0.433,-0.992,1.11,0.815,0.669,-0.383,0.237,3.43,2.86,-0.728,-1.07,0.437,-0.0944,-0.517,0.346,-0.439,0.729
TGTTGTAGATCAACAGGAGGTTAAGAAAGATCGA,0.0129,0.966,0.018,0.701,-0.0946,0.963,-0.033,0.456,0.304,0.492,-0.279,0.51,0.32,0.601,0.107,0.714,-0.0905,0.912,-0.122,0.386
AATACAGGTTCACTAGGCCAGAGTAGGTACGAAT,1.7,2.58,0.711,1.5,0.333,3.19,3.24,2.98,0.739,1.97,1.36,2.73,1.46,0.869,0.811,1.47,0.559,1.64,0.374,1.78
GATACAGTGTCAGCTAGAGGCCAGAGTATGGAAA,-0.507,-0.554,-0.437,-0.763,-0.98,-0.257,0.158,-0.349,-0.273,-0.224,-0.588,0.187,0.343,-0.259,-0.286,-0.439,-0.0774,-0.0269,-0.579,0.973
CGAACTAGGTCATTGACAGGACAGTGTATAGTAA,4.45,3.09,0.874,2.13,0.106,4.79,7.66,6.32,3.42,5.88,7.92,8.25,2.44,1.65,2.13,1.67,0.281,2.47,0.571,3.63
TCTAGCAGGCCAGAAGGTCACTCAAGAGGTACGG,1.61,2.17,0.0558,1.8,-0.711,3.04,1.46,2.86,2.27,2.71,1.1,0.932,-0.221,-1.25,2.43,2.79,-0.00251,3.63,-0.201,3.28
TCTAGTTGGTCACGGAGGTCGCACACGACGGGTA,0.941,1.09,-0.0222,1.04,0.0566,2.04,1.61,2.28,2.83,2.43,2.12,2.88,0.487,0.825,1.19,1.79,-0.0843,1.63,0.349,2.47
TAGCCTAGGTCATTGGGTCAGTATAGTACGCATC,4.85,4.31,1.59,3.21,0.907,4.58,5.28,5.07,1.89,3.99,4.09,4.95,0.491,0.952,3.71,2.99,0.622,3.67,0.571,4.06
TCTAGTTGGTCACGGAGGTCACACAGGACGGGTA,3.66,3.54,2.46,3.05,0.75,3.83,3.74,3.76,3.51,3.91,2.41,4.28,0.872,-0.126,3.68,4.78,3.02,4.72,1.58,3.98
GCTGCTAGGTCAACTGATGATCAGCTAAAGCTCG,3.88,2.96,-0.334,2.02,0.0909,3.68,2.88,3.19,0.694,2.07,4.79,4.29,-0.231,0.333,1.28,1.34,-0.82,2.48,-0.292,4.25
CCTACTGGACCAAAGGTCATTGATTCCAATGCTC,4.9,5.68,5.86,5.23,2.31,6.24,10.5,9.96,10.5,10.8,3.51,5.62,0.797,0.872,3.81,5.47,3.17,5.95,2.78,4.48
